Results from PubChem BioAssay (Tox21).
Results filed as inconclusive are left out. A number with no mark means an inactive call. Active and inactive are the calls of the source. Calls follow the shape of the dose curve; as a rule, active = well fitted inhibition curve with a large enough effect in the signal ratio in the repeat runs, with a control signal flat; inconclusive = weak or mixed curves, or effect the other way; inactive = flat fitted curve, though single readings scatter; the % refers to the signal ratio.

Target: D(2) dopamine receptor (Homo sapiens) (UniProt P14416)
Sequence (P14416 whole entry, looked up): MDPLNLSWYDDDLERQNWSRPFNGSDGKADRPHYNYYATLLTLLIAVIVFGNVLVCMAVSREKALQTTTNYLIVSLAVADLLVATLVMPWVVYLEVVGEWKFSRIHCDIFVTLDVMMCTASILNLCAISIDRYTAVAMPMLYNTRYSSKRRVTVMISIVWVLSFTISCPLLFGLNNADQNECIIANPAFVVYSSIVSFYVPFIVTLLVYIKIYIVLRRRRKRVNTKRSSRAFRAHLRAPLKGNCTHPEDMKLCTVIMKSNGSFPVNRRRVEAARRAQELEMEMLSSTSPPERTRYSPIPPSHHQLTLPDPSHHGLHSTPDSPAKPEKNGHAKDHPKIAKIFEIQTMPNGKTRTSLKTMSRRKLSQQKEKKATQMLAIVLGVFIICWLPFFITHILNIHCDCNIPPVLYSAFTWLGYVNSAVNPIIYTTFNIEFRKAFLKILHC
Test: Dopamine D2 receptor (DRD2) small molecule antagonists, cell-based qHTS assay (AID 1963595)
Details: HEK293-DRD2 cAMP HTRF antagonist mode; series mostly up to 92.4 µM; activity change, negative = inhibition: at the top concentration
From the text: National Center for Advancing Translational Sciences [NCATS]
Division of Preclinical Innovation [DPI]
U.S. Environmental Protection Agency [EPA]
National Institutes of Environmental Health Sciences [NIEHS]
National Toxicology Program [NTP]
U.S. Food and Drug Administration [FDA]
DRD2 is the D2 subtype of the dopamine receptor, which is coupled to Gi subtype of G protein-coupled receptor. This G protein-coupled receptor inhibits adenylyl cyclase activity. The DRD2-HEK293 cell line stably expressing D2 dopamine receptor can be used for screening agonists and antagonists of interactions between D2 and its ligands. The Hek293-DRD2 cAMP assay is based on HTRF technology. It measures changes of cAMP accumulation in response to Gi coupled GPCR activation or inhibition.
Tox21 Assay Protocol Summary:
DRD2-Hek293 cells were dispensed at 600 cells/3uL/well in 1536-well white plates using a Multidrop Dispenser. After the assay plates were incubated at a 37 C/5% CO2 incubator for 24 h, 1 uL of Ro20-1724 at final concentration of 0.1 mM was transferred to the assay plate by a Flying Reagent Dispenser. Following Ro20-1724 addition, 23 nL of compound dissolved in DMSO, positive controls or DMSO only was added to the assay plates via Wako pintool station. The assay plates were incubated at room temperature for 10 min. Next, 1 uL of mixture of NKH477 (final concentration at 200 nM) and quinpirole (final concentration at 12 nM) was added into the plates. After the assay plates were incubated at room temperature for an additional 30 min, 2.5 ul/well of cAMP-d2 and 2.5 ul/well of anti-cAMP-cryptate were added respectively into the assay plates using a Flying Reagent Dispenser. The plates were incubated at room temperature for 1 h. The fluorescence intensity in the plates was measured at 340 nm excitation and 665 & 620 nm emission by an Envision plate reader.
% is scaled to controls: 0 for no effect and ±100 for the full control effect; potency is read from the fitted curve at half-maximal effect.

Structure (SMILES)	activity change, negative = inhibition	Potency
CN1CCN(C(=O)C2CCCCC2)CC1	-2.6% [at 42.5 µM]	
CN1[C@@H]2CC[C@@H]1CC(OC(=O)C(CO)c1ccccc1)C2 (stereo not given in full)	5.49% [at 42.5 µM]	
CC(=O)OC(OC(C)=O)c1ccc([N+](=O)[O-])o1	-19.6%	
ClC(Cl)(Cl)c1ccc(C(Cl)(Cl)Cl)cc1	9.98%	
CCOC(=O)COc1ccc2c(C)c(CCN(CC)CC)c(=O)oc2c1Cl	0.983% [at 42.5 µM]	
Clc1cccc(Cl)n1	3.76%	
CC/C=C1/OC(=O)c2ccccc21	-4.85%	
O=C(OCCOCCOCCOC(=O)c1ccccc1)c1ccccc1	6.01%	
CCCC(=O)OC/C=C(\C)CCC=C(C)C	-1.19%	
C=CCN1C[C@H](C(=O)N(CCCN(C)C)C(=O)NCC)C[C@@H]2c3cccc4[nH]cc(c34)C[C@H]21	0.511% [at 42.5 µM]	
NCCCN(CCO)CCO	-1.05%	
CCCN(CCc1cccs1)[C@H]1CCc2c(O)cccc2C1	10.9% [at 42.5 µM]	
CC(C)c1ccccc1N	-5.51%	
CCCCCCOC(=O)NC(=N)c1ccc(NCc2nc3cc(C(=O)N(CCC(=O)OCC)c4ccccn4)ccc3n2C)cc1	5.61% [at 42.5 µM]	
O=C(N[C@H](CO)[C@H](O)c1ccc([N+](=O)[O-])cc1)C(Cl)Cl	2.19%	
CCCCC(CC)CNCC(CC)CCCC (stereo not given)	-1.43%	
O=C1NC(=O)[C@@H]2CC=CC[C@H]12	21.2%	
Clc1nc2ccccc2nc1Cl	-2.25%	
CC(C)(C)c1ccc(C(=O)CCCN2CCC(OC(c3ccccc3)c3ccccc3)CC2)cc1	-19.9% [at 42.5 µM]	
CC1(C)SC(C)(C)SC(C)(C)S1	3.21%	

Structure (SMILES)	activity change, negative = inhibition	Potency
O=S(=O)(O)c1cc(O)c2ccc(Nc3ccccc3)cc2c1	0.229%	
C=Cc1ccncc1	-2.43%	
O=C(O)CN1C(=O)c2cccc3cccc(c23)C1=O	13.1% [at 42.5 µM]	
Cc1ccc(Nc2nccc(N(C)c3ccc4c(C)n(C)nc4c3)n2)cc1S(N)(=O)=O	14.4% [at 42.5 µM]	
Cc1ccc(N/N=c2\c(=O)cc/c(=N\Nc3ccc(S(=O)(=O)O)cc3)c2=O)c(C)c1	11.6%	
O=C(O)CN(CCN(CC(=O)O)CC(=O)O)CC(=O)O	8.25% [at 3.28 µM]	
CCCC(=O)OC	9%	
CC(=O)Oc1ccc2c(c1)CC[C@@H]1[C@@H]2CC[C@]2(C)[C@@H](O)CC[C@@H]12	-0.883% [at 42.5 µM]	
CC(=O)OCC(=O)[C@@]1(O)CC[C@H]2[C@@H]3CCC4=CC(=O)CC[C@]4(C)[C@H]3C(=O)C[C@@]21C	-6.48% [at 42.5 µM]	
CC(=O)c1ccc(OCC(=O)N2CCCCC2)cc1	6.23% [at 42.5 µM]	
COc1cc(C(=O)OCCCN2CCCN(CCCOC(=O)c3cc(OC)c(OC)c(OC)c3)CC2)cc(OC)c1OC	-23.9% [at 42.5 µM]	
CCOc1ccc(NC(N)=O)cc1	1.67%	
CCN1CCN(C(=O)N[C@@H](C(=O)N[C@@H]2C(=O)N3[C@@H]2SC(C)(C)[C@H]3C(=O)O)c2ccccc2)C(=O)C1=O	-1.13% [at 42.5 µM]	
CCCCC(CC)COC(=O)c1ccccc1 (stereo not given)	9.82%	
CO/N=C(/C(=O)N[C@@H]1C(=O)N2C(C(=O)OCOC(=O)C(C)(C)C)=C(C)CS[C@H]12)c1csc(N)n1	-16.1% [at 42.5 µM]	
NC(CCC(=O)O)C(=O)O (stereo not given)	-9.91%	
CCCCCCCCCC(C)C=O (stereo not given)	1.59%	
COP(=O)(OC)OC(c1ccc(Cl)cc1)P(=O)(OC)OC (stereo not given)	12.4% [at 42.5 µM]	
NCc1cccc(C2CCN(C(=O)c3ccc(C#Cc4ccccc4F)o3)CC2)c1		54.5 µM (active)
C=C(C)C(=O)OC	-2.97%	
